Rows were chosen to be rich in hits. Some 17% of all compounds tested hit in one or more screens of this group.
HepG2 viability = HepG2 cytotoxicity, counter-screen for TGF-b inhibitors | HepG2 CAGA-GFP viability, ATP luminescence, 18 h | Potency, µM (doses to about 46.1 µM), without a hit: top-dose activity change, negative = cytotoxicity, hits mostly cytotoxic | 410,000 tested, 0.76% active
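CellTiter-Glo luminescence gave cytotoxicity after 18 hours at 37 degrees C. The cells were HepG2 CAGA-GFP in 1% FBS DMEM, stimulated with 500 pg/mL TGF-beta after compound addition. %Activity was normalised to no-cell wells (complete cell-killing) and DMSO (no toxicity), and curves were fitted and classified.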
ATXN2 expr inh = ATXN2 expression inhibition; AID 1745845; HEK-293 ATXN2-luciferase reporter, luminescence, 24 h; 360,000 tested, 0.72% active; Potency, µM (highest dose often 57 µM), for inactives: top-dose activity change, negative = inhibition, usual class: inhibitors; also: % is scaled to controls: 0 for no effect and ±100 for the full control effect; nearly all actives have a fitted effect of over 55% in size
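qHTS (up to 57 uM final) was run with 24 h compound exposure of reporter cells at 37 °C. Each well was multiplexed: SteadyGlo luminescence measured ATXN2-luciferase expression after a fluorogenic Gly-Phe-AFC viability readout (25 uM final).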
ATXN viability = cell viability loss in ATXN counter-screen. Potency, µM (series often up to 56.7 µM), most hits filed as cytotoxic. S2 cells (HEK-293 line with an ATXN2-luciferase reporter) viability, CellTiter-Fluor protease fluorescence, 24 h. 400,000 tested, 0.49% active; also: nearly all actives have a fitted effect of over 40% in size
DT40 TDP1 CPT = DT40-hTDP1 cell growth loss with CPT; chicken DT40 Tdp1-/-;hTDP1 cells + 20 nM CPT, ATP luminescence, 48 h; Potency, µM (titrated, usually from 46.2 µM), for the others: at the top dose activity change, negative = growth inhibition, hits mostly inhibitors; 420,000 tested, 12% active; AID 686979; also: % is scaled to controls: 0 for no effect and ±100 for the full control effect; nearly all actives have a fitted effect of over 55% in size
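Chicken DT40 Tdp1-/- cells complemented with human TDP1, 400 cells/well, exposed to compounds plus 20 nM camptothecin for at least 48 h at 37 C; viability read as ATP content by CellTiter-Glo luminescence.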
TGFb inhibitor = TGF-b pathway inhibition | HepG2 CAGA-GFP TGF-b/SMAD3 reporter, GFP fluorescence, 18 h; TGF-beta stimulated, 500 pg/mL final | AID 588855 | 410,000 tested, 1.2% active | Potency, µM (titrated, usually from 46.1 µM), for the others: top-dose activity, negative = inhibition, most hits filed as inhibitors; also: % is scaled to controls: 0 for no effect and ±100 for the full control effect; nearly all actives have a fitted effect of over 65% in size
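Cell-based qHTS in HEPG2 carrying a CAGA-GFP Smad reporter; compounds added before 500 pg/mL final TGF-beta, 18 h incubation at 37 degrees C, GFP fluorescence quantified per cell by imaging cytometry.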
TDP1 cell noCPT = qHTS for Inhibitors of human tyrosyl-DNA phosphodiesterase 1 (TDP1): qHTS in cells in absence of CPT; DT40 Tdp1-/- hTDP1 cells, no CPT, ATP luminescence, 48 h; Potency, µM (titrated, usually from 46.2 µM), inactives show top-dose activity change, negative = growth inhibition, hits mostly inhibitors; 420,000 tested, 15% active; AID 686978, 2013; also: % is scaled to controls: 0 for no effect and ±100 for the full control effect; nearly all actives have a fitted effect of over 55% in size
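Readout: luminescence from CellTiter-Glo after 30 min in the dark at RT. Cells: DT40 Tdp1-/- with stable hTDP1, 400/well. Exposure: compounds alone, ≥48 hr, 37 °C.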
* hit, by the source's call; i = inactive; ? = inconclusive; / = no result given; [ ] = remark or other dose. Calls follow the shape of the dose curve; as a rule, active = well fitted curve in the direction sought with a large enough effect; inconclusive = small, poorly fitted or top-dose-only effect, or another doubt; inactive = no such curve, though single readings can be large; an effect the other way counts as inactive or inconclusive. Potency is read from the fitted curve at half-maximal effect.

SMILES | HepG2 viability | ATXN2 expr inh | ATXN viability | DT40 TDP1 CPT | TGFb inhibitor | TDP1 cell noCPT
COc1ccccc1CNc1nc(NC(C)C)nc2ccsc12 | -11% | 0% | i | 12µM* | ? | 12µM*
S=C(Nc1cccc(Cl)c1)Nc1ccccc1Oc1ccccc1 | -41% | -11% | i | ? | ? | 21µM*
Cc1ccc(-c2nn(C)c(=O)c3ccccc23)cc1S(=O)(=O)N1CCOCC1 | 0% | 57% | i | 11µM* | -8% | ?
Cc1ccc(C(C(=O)NC(C)(C)C)N(CC2CCCO2)C(=O)c2csnn2)cc1 (stereo unspecified) | -14% | -3% | i | 1% | 19% | -11%
Cc1onc(-c2ccccc2Cl)c1C(=O)N[C@@H](C)c1ccccc1 | -26% | -1% | i | -26% | 0% | 5%
O=S(=O)(c1ccc2ncsc2c1)N1CCN(c2nc(-c3cccs3)nc3ccccc23)CC1 | / | / | / | 5% | / | ?
O=C(Nc1cccc(F)c1)Nc1ccnn1C1CCN(C(=O)c2ccccn2)CC1 | -1% | 23% | ? | 6% | -5% | -27%
Cc1ccc(S(=O)(=O)Nc2ccc3nc(N)sc3c2)cc1 | -10% | 0% | i | 13µM* | -20% | 12µM*
COc1ccc(CCNCc2cc(C)n(-c3ccc(OC)cc3)c2C)cc1 | -14% | / | ? | 16µM* | -5% | ?
CC(Oc1ccc(F)cc1)C(=O)NCC1(N(C)C)CCCCC1 (stereo unspecified) | 4% | -9% | i | -3% | 36% | 1%
COCCCNC(=O)CC(C)c1ccccc1 (stereo unspecified) | 4% | 9% | i | 0% | -5% | -7%
CCOC(=O)C1=CCC(c2ccccc2)N(S(=O)(=O)c2ccccc2)C1 (stereo unspecified) | -29% | -9% | i | 23µM* | -26% | 18µM*
Cc1ccccc1N1CCN(C(=O)CCN2C(=O)c3ccccc3C2=O)CC1 | -84% | 17% | i | -15% | 5% | -26%
Cc1ccc(C2c3[nH]c4ccccc4c3CCN2C(=O)CCc2ccccc2)cc1 (stereo unspecified) | -36% | / | / | ? | ? | 21µM*
COc1cc(-c2nnc(SCC(=O)N3c4ccccc4Sc4ccccc43)o2)cc(OC)c1OC | 2% | -2% | ? | ? | 4% | 8.2µM*
O=C(Nc1ccc(Nc2ccccc2)cc1)c1ccc(F)cc1 | -21% | / | i | ? | 0% | 21µM*
Cc1c(C(=O)N2CCCCC2c2cccnc2)sc2ncnc(NCc3cccs3)c12 (stereo unspecified) | / | / | i | -3% | / | ?
CCCC(CCC)C(N)=O | / | / | i | -1% | / | 4%
COc1ccc(N2CCN(C(=O)c3ccc(S(=O)(=O)NCc4ccco4)cc3)CC2)cc1 | 0% | -11% | i | -30% | -11% | -21%
O=C(CSc1nc2cc(Cl)ccc2o1)NC1CC1 | -8% | / | i | -5% | 17% | -22%
Cc1cc(SCC(=O)N/N=C/c2ccc(O)c(O)c2)c(C)cc1Br | -32% | -4% | ? | 21µM* | 0% | 16µM*
CCOC(=O)C1CCCCN1C(=O)c1cc2ccc(OC)cc2c2cc(OC)c(OC)cc12 (stereo unspecified) | -17% | ? | ? | ? | -3% | 18µM*
Cn1cnc(C(=O)NCc2ccc(CNC(=O)OC(C)(C)C)cc2)c1C(=O)NCc1ccc(CNC(=O)OC(C)(C)C)cc1 | 12% | -17% | ? | 21µM* | ? | ?
Cc1cc(C(=O)NCc2cc(C)n(C)n2)sc1-c1ccccc1 | -20% | -4% | i | 13µM* | -8% | 21µM*
CC(C)(C)c1ccc(C(=O)N2CCN(CCNC(=O)C(=O)NCc3ccc(Cl)cc3)CC2)cc1 | -7% | -28% | i | 15µM* | ? | 21µM*
SMILES | HepG2 viability | ATXN2 expr inh | ATXN viability | DT40 TDP1 CPT | TGFb inhibitor | TDP1 cell noCPT
O=C(CCCn1c(=O)c2ccccc2n(Cc2ccc(F)cc2Cl)c1=O)NCCc1ccc(Cl)cc1 | 6% | 4% | i | ? | -5% | 18µM*
CCN(c1ccc(NC(=O)COC(=O)C(C)N=C2NS(=O)(=O)c3ccccc32)cc1)C(C)C (stereo unspecified) | 6% | 15% | i | 3% | -1% | -17%
COc1cccc(OC)c1C(=O)NC(=S)Nc1ccc2oc(-c3ccncc3)nc2c1 | 13% | -19% | i | 26µM* | -1% | 23µM*
N=c1c2c(n(Cc3ccc(Cl)c(Cl)c3)c3c1CCC3)CCCC2 | -3% | ? | ? | 2.9µM* | ? | 2.6µM*
CCOc1ccccc1N1CCN(C(=O)c2cc3ccccc3cc2OC)CC1 | -1% | -7% | ? | 3.7µM* | -29% | 4.6µM*
Cc1nc2cccnc2n1-c1cccc(C(=O)N2CCN(c3cccc(Cl)c3)CC2)c1 | -37% | / | / | 4.1µM* | ? | 4.6µM*
Cc1cc(C)nc(N2CCC(C(=O)NCCc3ccccc3)CC2)n1 | 5% | 0% | i | 8.2µM* | -7% | 9.2µM*
COc1cccc(NC(=O)C2CCCN(c3ncnc4onc(-c5ccc(F)cc5)c34)C2)c1 (stereo unspecified) | -26% | 1% | i | ? | -26% | 16µM*
Fc1ccc(-n2c(-c3ccco3)nc3nc4ccccc4nc32)cc1 | -6% | -9% | i | -11% | 25% | -9%
CC(=O)Nc1cccc(/C(C)=N/Nc2ccc(S(=O)(=O)Nc3ccccc3C(=O)O)cc2[N+](=O)[O-])c1 | 1% | -10% | i | -15% | ? | -13%
CC(NC(=O)C1CCCN1C(=O)OC(C)(C)C)C(=O)OCc1ccccc1 (stereo unspecified) | -6% | 12% | i | 23µM* | ? | ?
C=CCN1C(=O)/C(=C\c2ccc(Cl)cc2)N=C1SCC(=O)NC1CCCCC1 | 1% | 4% | i | -5% | -6% | -16%
CCOc1cc(N2CCOCC2)c(OCC)cc1NC(=O)COC(=O)COc1ccc(C#N)cc1 | 9% | -5% | i | -1% | -10% | 6%
O=C(c1ccccc1-n1cccn1)N1CCc2c([nH]c3ccccc23)C1c1ccccn1 (stereo unspecified) | -8% | 36% | i | 10µM* | -1% | 10µM*
CC1CCc2nc(NC(=O)c3ccc(N4C(=O)CCC4=O)cc3)sc2C1 (stereo unspecified) | -23% | 8% | ? | -2% | 0% | ?
CC(C)N1CCC(N2CCN(CC#Cc3ccccc3)CC2CCO)CC1 (stereo unspecified) | 0% | -2% | i | 0% | 17% | ?

Screens from PubChem BioAssay.
